Results taken from ChEMBL document CHEMBL3988442, “University of Dundee, Small-Polar-MMV Screening Library” (2021).
Hit rate of the full screen: of about 48,000 compounds, about 13,000 (27%) showed an effect of 50% or more. Some of the results follow.

Tested on: Wolbachia pipientis
Assay: Anti-Wolbachia Cell-Based Screen
Assay type: functional
Design: scale not given: in the data most compounds retested in dose-response had high values
Settings: 5 µM

Structure (SMILES) | Percent Effect [%]
COc1c(C)cc(S(=O)(=O)NCC2CNCCOC2)cc1C (stereo not given) | -7.949
Cn1ccnc1C(=O)N1CCC2(CCN2c2ncccn2)C1.O=C(O)C(F)(F)F (stereo not given) | 99.87
CC(C)(CNC(=O)Nc1cccc(-c2nccs2)c1)C(N)=O | 2.635
COC(=O)C1CCN(C(=O)CN2CCN(c3cccc(C)c3)CC2)CC1 | -8.309
COc1cccc(NC(=O)N(CCO)C2CCc3ccccc32)c1 (stereo not given) | -4.61
CC1CCc2nc(NC(=O)CN(C)C(=O)c3ccco3)sc2C1 (stereo not given) | 6.016
COc1cc(OC)cc(N2CCC(NC(=O)c3cccn3C)CC2)c1 | -13.09
CCn1c(C)nnc1CN(C)C1CCN(Cc2cnc(C)cn2)C1 (stereo not given) | -10.08
Cc1cc(C(=O)N2CCC(N3CCNC3=O)CC2)nn1C(C)(C)C | -1.395
COc1ccc(C(=O)Nc2cccc(SC)c2)c(OC)n1 | 175.2
CC(C)(O)c1cc(CC2(NCc3ccccc3Cl)COC2)no1 | -20.02
Cc1ncsc1CCCNC(=O)C1CC2(CCNCC2)CN1C (stereo not given) | 23.09
Cc1cc(CS(=O)(=O)NC2CCCc3ccccc32)on1 (stereo not given) | -2.074
Cc1noc(C)c1CC(=O)NCC(C(C)C)N1CCOCC1 (stereo not given) | -3.487
Cc1ccc(CC(=O)N2CCn3cc(Cn4cncn4)nc3C2)cc1 | 8.244
C=Cc1ccc(C(=O)N2CCCC(Nc3ccccc3)C2)cc1 (stereo not given) | -22.58
CC(=O)N(C)Cc1ccccc1NCc1c(C)cccc1C | -18.14
CC(=O)N1CCS(=O)(=O)[C@@H]2CCN(CC(C)C)CC[C@@H]21.O=C(O)C(F)(F)F | -6.859
CN(CCc1cn[nH]c1)C(=O)C1CC(=O)N(Cc2ccccn2)C1 (stereo not given) | 3.692
NC(=O)c1nc2c(s1)CCN(C(=O)Nc1ccccc1)CC2 | 118.3

Structure (SMILES) | Percent Effect [%]
Cc1cn[nH]c1C1CCCCN1C(=O)CCc1ccc(F)cc1 (stereo not given) | 129.4
CO[C@@H]1CC[C@H]2[C@H]1OCCN2C(=O)C1=CCCC1 | 4.441
CCC(C)N(C)CCNC(=O)c1ccccc1OCCOC (stereo not given) | 91.86
O=C(Nc1ccccc1)C1CCCN(c2cc(-n3cncn3)ncn2)C1 (stereo not given) | -3.274
O=C(NCC1CC1)[C@@H]1CCO[C@@H]2CCN(Cc3ccc(F)cc3)C[C@H]21.O=C(O)C(F)(F)F | -1.927
CC(C)Oc1cc(N2CCN(Cc3ccsc3)C(CCO)C2)nc(N)n1 (stereo not given) | -3.773
Cc1ccc(C)c(NC(=O)Nc2c[nH]c(=O)[nH]c2=O)c1 | -8.651
CC(=O)N1CCC2(CC1)CN(C(=O)c1cccc3[nH]ccc13)CCO2 | -6.539
CCCNC(=O)CNc1ccc2c(c1)N(C(=O)OC(C)(C)C)CCC2 | -19.09
Cc1ccc(NCc2cncc3c2CCN(Cc2ccccn2)C3)nn1.Cl.Cl | 108.9
CN(Cc1nc2ccccc2c(=O)[nH]1)C1CC(=O)N(C2CC2)C1=O (stereo not given) | -0.4558
COC[C@@]12CCO[C@@H]1CCN(Cc1ccccc1F)C2.O=C(O)C(F)(F)F | -5.713
O=C(CCN1CCc2cncnc2C1)N1CCc2sccc2C1 | -13.17
Cc1cc(Cc2ccccc2F)cc(C2CCCNC2)n1 (stereo not given) | 100.5
Cl.Cl.O[C@@H]1C[C@@](CNCc2ccc(F)cc2)(COc2cccnc2)C[C@@H]1O | -10.51
CCc1ccsc1C(=O)N(C)CCc1ccncc1 | 33.97
O=C(C1=CCCC1)N1C[C@H]2CCC[C@@]2(COCc2ccncc2)C1.O=C(O)C(F)(F)F | 12.49
COc1cccc(CN2CCCCC2Cn2nc(C)nc2C)c1 (stereo not given) | 129.9
CN(c1ccncn1)C1CC2(CCN(C(=O)c3cccn3C)C2)C1 (stereo not given) | 100.1
CC(C)c1nn(C)c(N(C)C)c1CNCc1cccnc1 | 3.817

Structure (SMILES) | Percent Effect [%]
CCCNC(=O)CCC(=O)N1CCC(c2n[nH]c(C3CC3)n2)CC1 | -17.72
CC(C)c1nc(C2CCCN(C(=O)c3ccc4nncn4c3)C2)no1 (stereo not given) | 123.4
CS(=O)(=O)NCc1ccc(NC(=O)CC2=CCCCC2)cc1 | 0.7476
CCNC(=O)Nc1cccc(F)c1C(=O)NC1CCCC1 | 2.869
Cc1nnc(N2C[C@H]3OCC[C@H]3[C@H](C(=O)NCC3CC3)C2)s1.O=C(O)C(F)(F)F | -6.656
CC(C)O[C@H]1CN(C(=O)CCN2CCCCO2)C[C@@H]1O | -9.995
NC(=O)C1CCN(C(=O)c2cccn2Cc2cccs2)CC1 | 117.1
Cc1ccc(CSc2nc(N)cc(NCCC(=O)N3CCCC3)n2)cc1 | 92.81
Cc1cccc(Cl)c1NC(=O)Cn1cc(C(=O)O)ccc1=O | 9.076
O=C(NCc1nnnn1-c1ccccc1)c1ccc(C2CCCO2)s1 (stereo not given) | 107.3
Cc1cc(C(=O)N2CCC3(CC2)CN(CCN(C)C)C(=O)O3)nc(C)n1 | -4.106
Cc1nnc([C@@]23CCO[C@@H]2CCN(S(=O)(=O)c2ccccc2)C3)o1 | 90.56
CCCn1nc(C(=O)N(C)Cc2cnn(C)c2)ccc1=O | 125
CCCNC(=O)C1CCCN(Cc2ccc(-n3cncn3)c(C)c2)C1 (stereo not given) | 5.039
CS(=O)(=O)CCOCCNc1ccc(C(F)(F)F)cc1C#N | -20.16
Cc1ncsc1CCC(=O)N1CCCC[C@H](N(C)C)C1 | 4.231
O=C(NC1CCC1)[C@@H]1CCO[C@@H]2CCN(C3CCCC3)C[C@H]21.O=C(O)C(F)(F)F | -6.007
COCCO[C@H]1CCN(c2cc(OC)ncn2)[C@H]1Cc1ccncc1 | -8.224
CCOc1ccc2[nH]c(=O)c(CN(C)CCc3cn[nH]c3)cc2c1 | -1.744
CC(=O)N1CC[C@H]2OCC[C@@]2(C(=O)NCc2cnc(C)cn2)C1 | 98.12
